# Experimental data taken from the supplement of paper PMC13094657.
# ± gives the standard deviation of the averaged measurements.
# Tests used:
# MDA-MB-231 [1] = experiment: cell viability relative to vehicle unstimulated control (fraction); higher = more viable cells; conditions: pre-treatment time: 18 h then 24 h IFNg/TNF
# MDA-MB-231 [2] = experiment: kynurenine production, fold change vs DMSO IFNg/TNF control; higher = more kynurenine produced (less inhibition); conditions: pre-treatment time: 18 h then 24 h IFNg/TNF
# Summary of the method: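 MDA-MB-231 cells (7 × 10^4/well, 96-well plates, seeded 24 h earlier) were pre-treated 18 h with each natural product in 0.1% DMSO, then stimulated 24 h with IFNγ (1 U/ml) and TNF (6.25 ng/ml) at 37°C. Supernatant kynurenine was read at 492 nm after trichloroacetic acid and p-dimethylaminobenzaldehyde treatment, against 0–100 μM standards. Kynurenine production is the fold change over cytokine-stimulated vehicle wells on the same plate, averaged over duplicate plates in the first screening round.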
# 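Wherever cell viability relative to vehicle unstimulated control is given: viability of the cells left after supernatant collection, read with Deep Blue dye added for 4 h, as absorbance at 570 nm minus 600 nm.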
SMILES,cell viability (MDA-MB-231 [1]),kynurenine production (MDA-MB-231 [2])
C=C(C)[C@@H]1CC[C@]2(C(=O)O)CC[C@]3(C)[C@H](CC[C@@H]4[C@@]5(C)CCC(=O)C(C)(C)[C@@H]5CC[C@]43C)[C@@H]12 [Betulonic acid] (compound dose: 10 uM),0.836 ± 0.033,0.785 ± 0.074
C/C(=C\C(=O)CC(C)C(=O)O)[C@H]1C[C@H](O)[C@@]2(C)C3=C(C(=O)C[C@]12C)[C@@]1(C)CCC(=O)C(C)(C)[C@@H]1C[C@@H]3O (some centres not stated) [Ganoderenic acid A] (compound dose: 10 uM),1.03 ± 0.068,0.817 ± 0.31
COc1ccc(SC)cc1 [4-methoxythioanisole] (compound dose: 10 uM),0.965 ± 0.057,0.973 ± 0.12
C[C@@H]1O[C@@H](OC[C@H]2O[C@@H](Oc3c(-c4ccc(O)cc4)oc4cc(O)cc(O)c4c3=O)[C@H](O)[C@@H](O)[C@@H]2O)[C@H](O)[C@H](O)[C@H]1O [Kaempferol 3-rutinoside] (compound dose: 10 uM),1.1 ± 0.14,0.955 ± 0.049
C[C@@H]1O[C@@H](O[C@H]2[C@H](OC(=O)[C@]34CCC(C)(C)C[C@H]3C3=CC[C@@H]5[C@@]6(C)C[C@H](O)[C@H](O[C@@H]7O[C@H](CO)[C@@H](O)[C@H](O)[C@H]7O)C(CO)(CO)[C@@H]6CC[C@@]5(C)[C@]3(C)C[C@H]4O)OC[C@H](O)[C@@H]2O)[C@H](O)[C@H](O)[C@H]1O[C@@H]1OC[C@@H](O)[C@H](O)[C@H]1O [Deapioplatycodin D] (compound dose: 10 uM),0.93 ± 0.031,0.643 ± 0.13
CC1(C)[C@@H](O)CC[C@]2(C)[C@H]3CC=C4[C@@H]5C[C@@]6(C)C[C@H](OC6=O)[C@]5(C)CC[C@@]4(C)[C@]3(C)CC[C@@H]12 [Wilforlide A] (compound dose: 2 uM),0.877 ± 0.047,0.834 ± 0.13
"CC(C)C12CCC(C)(CC1)O2 [1,4-Cineole] (compound dose: 10 uM)",0.907 ± 0.026,0.863 ± 0.11
CC(C)=CCC[C@@](C)(O)[C@H]1CC[C@]2(C)[C@@H]1[C@H](O)C[C@@H]1[C@@]3(C)CC[C@H](O)C(C)(C)[C@@H]3CC[C@]12C [(20R)-Protopanaxadiol] (compound dose: 10 uM),0.9532 ± 0.0069,0.793 ± 0.14
CC(/C=C/C=C(\C)C(=O)O[C@@H]1O[C@H](CO)[C@@H](O)[C@H](O)[C@H]1O)=C\C=C\C=C(C)\C=C\C=C(/C)C(=O)O[C@@H]1O[C@H](CO[C@@H]2O[C@H](CO)[C@@H](O)[C@H](O)[C@H]2O)[C@@H](O)[C@H](O)[C@H]1O [Crocin II] (compound dose: 10 uM),0.987 ± 0.09,0.907 ± 0.13
COC(=O)C1=CO[C@@H](O[C@@H]2O[C@H](CO[C@@H]3O[C@H](CO)[C@@H](O)[C@H](O)[C@H]3O)[C@@H](O)[C@H](O)[C@H]2O)[C@@H]2C(CO)=CC[C@H]12 [Genipin 1-β-D-gentiobioside] (compound dose: 10 uM),0.849 ± 0.014,0.718 ± 0.24
C[C@@H]1CC[C@]2(C)CC[C@]3(C)C(=CC(=O)C4[C@@]5(C)CC[C@@H](O)[C@](C)(C(=O)O)C5CC[C@]43C)C2[C@H]1C (stereo partly drawn) [11-Keto-beta-boswellic acid] (compound dose: 10 uM),0.949 ± 0.013,0.94 ± 0.12
CC1=C[C@H]2[C@@H](CC1)[C@H](C)CC[C@H]2[C@@H](C)C(=O)O [Dihydroartemisinic acid] (compound dose: 10 uM),1.107 ± 0.0025,0.998 ± 0.035
CC1=CC(=O)[C@@H]2C[C@H]1C2(C)C [Verbenone] (compound dose: 10 uM),1.128 ± 0.0013,1.25 ± 0.13
C=C1CCC[C@]2(C)CC[C@@H](C(C)(C)O)C[C@@H]12 [Beta-Eudesmol] (compound dose: 10 uM),1.077 ± 0.0077,0.904 ± 0.14
C=C1[C@H](OC(C)=O)[C@@H](OC(C)=O)[C@@H](OC(C)=O)C(C)(C)/C=C/[C@H](C)[C@H](OC(C)=O)[C@@]2(O)C[C@@](C)(OC(C)=O)[C@H](OC(=O)c3ccccc3)[C@@H]2[C@H]1OC(C)=O [Jatrophane 2] (compound dose: 10 uM),1.08 ± 0.062,0.926 ± 0.049
C[C@H](CC[C@@H](O[C@@H]1O[C@H](CO)[C@@H](O)[C@H](O)[C@H]1O)C(C)(C)O)[C@H]1CC[C@@]2(C)[C@@H]3CC=C4[C@@H](CC[C@H](O)C4(C)C)[C@]3(C)[C@H](O)C[C@]12C [Mogroside I A1] (compound dose: 10 uM),0.881 ± 0.068,0.921 ± 0.21
CC(=O)O[C@@H]1CC[C@@]2(C)[C@@H](CC[C@]3(C)[C@@H]2C(=O)C=C2[C@@H]4[C@@H](C)[C@H](C)CC[C@]4(C)CC[C@]23C)[C@@]1(C)C(=O)O (compound dose: 10 uM),1.03 ± 0.031,1.06 ± 0.062
CC(=O)O[C@@H]1C[C@@]23C[C@@]24CC[C@H](O[C@@H]2OC[C@@H](O)[C@H](O)[C@H]2O)C(C)(C)[C@@H]4CC[C@H]3[C@]2(C)C[C@@H]3O[C@]4(C[C@@H](C)[C@@H]3[C@@]12C)OC[C@@]1(C)O[C@@H]41 [26-Deoxyactein] (compound dose: 10 uM),0.9809 ± 0.0077,0.911 ± 0.22
C[C@H]1O[C@@H](O[C@H]2CC[C@@]3(C)[C@@H](CC[C@]4(C)[C@@H]3C=CC3=C5CC(C)(C)CC[C@]5(CO)[C@H](O)C[C@]34C)[C@]2(C)CO)[C@H](O)[C@@H](O[C@@H]2O[C@H](CO)[C@@H](O)[C@H](O)[C@H]2O)[C@H]1O [Saikosaponin B2] (compound dose: 10 uM),1.047 ± 0.0068,0.739 ± 0.04
CC1(C)CC[C@]2(C(=O)O)CC[C@]3(C)C(=CC[C@@H]4[C@@]5(C)CC[C@H](O[C@@H]6O[C@H](C(=O)O)[C@@H](O)[C@H](O)[C@H]6O)C(C)(C)[C@@H]5CC[C@]43C)[C@@H]2C1 [Calenduloside E] (compound dose: 10 uM),1.07 ± 0.054,0.962 ± 0.087
C=C1C(=O)O[C@H]2[C@H]1CCC(C)=C1CC[C@@](C)(O)[C@@H]12 [Micheliolide] (compound dose: 10 uM),0.904 ± 0.063,0.591 ± 0.11
